The full data set covers some 7,900 targets. This sample favours those with a hit. About 0.6% of all pairs of compound and target were hits. Values without a mark were called inactive.
Assays:
Experiment in all cases: log2 fold change, soluble protein after heating vs DMSO (PISA); higher = thermal stabilisation; K562 cells, 10 uM, 30 min; active = over 0.2 and 3.5 SD of the protein, either way, in both replicates (recomputed)
[1] = compound: CS(=O)(=O)c1ccc(-c2cnc(N)c(C(=O)Nc3ccccc3)n2)cc1
Procedure, shortened: (§1)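 Soluble protein was quantified by TMTpro 16plex LC-MS/MS after channel sums were equalised. It was obtained as the supernatant after 21,000xg for 90 min from pooled aliquots of K562 cells (2×10^6 cells/mL, 10 μM compound, 30 min) heated for 3 min across 48°C-58°C and extracted in PBS with 0.5% NP-40 at 4°C. Thermal stability values are relative to control samples and come from duplicates. They are given as log2 fold changes.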

[2] = compound: C[C@@H](Oc1cc(-c2cnn(C3CCNCC3)c2)cnc1N)c1c(Cl)ccc(F)c1Cl [crizotinib]
Procedure, shortened: as §1

[3] = compound: C[C@@H]1COCCN1C2=NC(=NC(=C2)C3(CC3)S(=O)(=O)C)C4=C5C=CNC5=CC=C4
Procedure, shortened: as §1

[4] = compound: C[C@H](C1=CC=C(C=C1)C(=O)NC2=C3C=CNC3=NC=C2)N
Procedure, shortened: as §1

[5] = compound: C[C@H](Nc1ncnc2nc[nH]c12)c1cc2cccc(Cl)c2c(=O)n1-c1ccccc1 [duvelisib]
Procedure, shortened: as §1

[6] = compound: Cc1cc(Nc2cc(CN3CCOCC3)c3nc(C)c(Cc4ccc(Cl)cc4F)n3n2)n[nH]1 [gandotinib]
Procedure, shortened: as §1

[7] = compound: Cc1cc(Nc2cc(N3CCN(C)CC3)nc(Sc3ccc(NC(=O)C4CC4)cc3)n2)n[nH]1 [tozasertib]
Procedure, shortened: as §1

[8] = compound: Cc1cc(SCc2sc(-c3ccc(C(F)(F)F)cc3)nc2C)ccc1OCC(=O)O
Procedure, shortened: as §1

[9] = compound: Cc1ccc(-n2nc(C(C)(C)C)cc2NC(=O)Nc2ccc(OCCN3CCOCC3)c3ccccc23)cc1 [doramapimod]
Procedure, shortened: as §1

[10] = compound: Cc1ccc(C(=O)N(CCCN)[C@@H](c2nc3cc(Cl)ccc3c(=O)n2Cc2ccccc2)C(C)C)cc1 [ispinesib]
Procedure, shortened: as §1

Sequence of UniProt Q5VIR6 (Q5VIR6 whole entry, looked up): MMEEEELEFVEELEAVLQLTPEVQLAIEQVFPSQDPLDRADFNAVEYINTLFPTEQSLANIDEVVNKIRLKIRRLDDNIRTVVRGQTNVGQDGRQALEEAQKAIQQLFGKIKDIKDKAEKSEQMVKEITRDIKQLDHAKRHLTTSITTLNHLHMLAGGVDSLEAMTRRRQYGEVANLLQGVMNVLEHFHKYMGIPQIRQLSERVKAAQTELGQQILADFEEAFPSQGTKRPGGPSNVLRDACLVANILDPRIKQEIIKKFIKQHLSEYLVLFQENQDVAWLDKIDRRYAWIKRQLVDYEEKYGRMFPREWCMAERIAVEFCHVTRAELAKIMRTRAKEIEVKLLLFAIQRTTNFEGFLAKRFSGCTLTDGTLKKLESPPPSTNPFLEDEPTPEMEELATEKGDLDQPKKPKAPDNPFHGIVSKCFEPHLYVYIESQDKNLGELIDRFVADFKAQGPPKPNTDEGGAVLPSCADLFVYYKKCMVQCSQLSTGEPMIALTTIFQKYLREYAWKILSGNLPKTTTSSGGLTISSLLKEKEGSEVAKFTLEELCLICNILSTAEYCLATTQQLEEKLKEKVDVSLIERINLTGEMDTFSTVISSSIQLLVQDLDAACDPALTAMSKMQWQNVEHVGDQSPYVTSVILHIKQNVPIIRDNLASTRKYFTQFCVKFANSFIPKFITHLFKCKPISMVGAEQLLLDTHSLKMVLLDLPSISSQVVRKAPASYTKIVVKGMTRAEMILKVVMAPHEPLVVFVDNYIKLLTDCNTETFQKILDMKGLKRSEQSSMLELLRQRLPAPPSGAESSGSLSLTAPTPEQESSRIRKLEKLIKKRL
Sequence of UniProt Q9BVJ6 (Q9BVJ6 whole entry, looked up): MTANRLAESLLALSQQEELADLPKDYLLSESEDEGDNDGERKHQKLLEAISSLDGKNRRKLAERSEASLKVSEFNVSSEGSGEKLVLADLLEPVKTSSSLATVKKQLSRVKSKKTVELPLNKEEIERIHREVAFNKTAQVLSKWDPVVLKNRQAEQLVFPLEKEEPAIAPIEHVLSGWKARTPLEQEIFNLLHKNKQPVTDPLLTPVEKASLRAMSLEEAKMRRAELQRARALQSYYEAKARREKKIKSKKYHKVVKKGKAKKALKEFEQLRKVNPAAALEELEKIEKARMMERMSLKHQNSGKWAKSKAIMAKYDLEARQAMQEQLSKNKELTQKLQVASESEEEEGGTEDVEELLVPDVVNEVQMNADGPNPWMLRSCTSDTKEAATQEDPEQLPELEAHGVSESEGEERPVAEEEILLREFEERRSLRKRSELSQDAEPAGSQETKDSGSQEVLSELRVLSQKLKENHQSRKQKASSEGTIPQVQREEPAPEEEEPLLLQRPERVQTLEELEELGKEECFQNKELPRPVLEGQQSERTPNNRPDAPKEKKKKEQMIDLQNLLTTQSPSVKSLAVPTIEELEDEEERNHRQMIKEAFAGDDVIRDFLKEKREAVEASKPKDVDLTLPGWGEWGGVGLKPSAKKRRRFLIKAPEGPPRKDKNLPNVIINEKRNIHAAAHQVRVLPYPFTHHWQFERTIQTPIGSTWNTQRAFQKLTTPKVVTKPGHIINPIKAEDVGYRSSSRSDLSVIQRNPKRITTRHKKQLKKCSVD
Sequence of UniProt Q96LJ8 (Q96LJ8 whole entry, looked up): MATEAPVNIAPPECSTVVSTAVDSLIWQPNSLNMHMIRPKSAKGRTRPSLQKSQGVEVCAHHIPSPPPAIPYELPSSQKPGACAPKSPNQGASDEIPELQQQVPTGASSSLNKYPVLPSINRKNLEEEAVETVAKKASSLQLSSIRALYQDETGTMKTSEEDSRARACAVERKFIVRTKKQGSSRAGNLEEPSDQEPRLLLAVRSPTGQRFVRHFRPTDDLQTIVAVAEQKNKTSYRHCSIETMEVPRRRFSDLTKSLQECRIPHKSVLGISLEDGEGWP
Sequence of UniProt Q9UEU0 (Q9UEU0 whole entry, looked up): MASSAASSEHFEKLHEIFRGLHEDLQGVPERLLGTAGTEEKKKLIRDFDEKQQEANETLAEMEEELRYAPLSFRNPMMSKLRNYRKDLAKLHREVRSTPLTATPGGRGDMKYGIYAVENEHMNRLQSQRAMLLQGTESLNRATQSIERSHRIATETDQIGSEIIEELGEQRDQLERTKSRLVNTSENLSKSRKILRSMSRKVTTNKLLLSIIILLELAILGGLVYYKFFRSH
Sequence of UniProt A3KMH1 (A3KMH1 whole entry, looked up): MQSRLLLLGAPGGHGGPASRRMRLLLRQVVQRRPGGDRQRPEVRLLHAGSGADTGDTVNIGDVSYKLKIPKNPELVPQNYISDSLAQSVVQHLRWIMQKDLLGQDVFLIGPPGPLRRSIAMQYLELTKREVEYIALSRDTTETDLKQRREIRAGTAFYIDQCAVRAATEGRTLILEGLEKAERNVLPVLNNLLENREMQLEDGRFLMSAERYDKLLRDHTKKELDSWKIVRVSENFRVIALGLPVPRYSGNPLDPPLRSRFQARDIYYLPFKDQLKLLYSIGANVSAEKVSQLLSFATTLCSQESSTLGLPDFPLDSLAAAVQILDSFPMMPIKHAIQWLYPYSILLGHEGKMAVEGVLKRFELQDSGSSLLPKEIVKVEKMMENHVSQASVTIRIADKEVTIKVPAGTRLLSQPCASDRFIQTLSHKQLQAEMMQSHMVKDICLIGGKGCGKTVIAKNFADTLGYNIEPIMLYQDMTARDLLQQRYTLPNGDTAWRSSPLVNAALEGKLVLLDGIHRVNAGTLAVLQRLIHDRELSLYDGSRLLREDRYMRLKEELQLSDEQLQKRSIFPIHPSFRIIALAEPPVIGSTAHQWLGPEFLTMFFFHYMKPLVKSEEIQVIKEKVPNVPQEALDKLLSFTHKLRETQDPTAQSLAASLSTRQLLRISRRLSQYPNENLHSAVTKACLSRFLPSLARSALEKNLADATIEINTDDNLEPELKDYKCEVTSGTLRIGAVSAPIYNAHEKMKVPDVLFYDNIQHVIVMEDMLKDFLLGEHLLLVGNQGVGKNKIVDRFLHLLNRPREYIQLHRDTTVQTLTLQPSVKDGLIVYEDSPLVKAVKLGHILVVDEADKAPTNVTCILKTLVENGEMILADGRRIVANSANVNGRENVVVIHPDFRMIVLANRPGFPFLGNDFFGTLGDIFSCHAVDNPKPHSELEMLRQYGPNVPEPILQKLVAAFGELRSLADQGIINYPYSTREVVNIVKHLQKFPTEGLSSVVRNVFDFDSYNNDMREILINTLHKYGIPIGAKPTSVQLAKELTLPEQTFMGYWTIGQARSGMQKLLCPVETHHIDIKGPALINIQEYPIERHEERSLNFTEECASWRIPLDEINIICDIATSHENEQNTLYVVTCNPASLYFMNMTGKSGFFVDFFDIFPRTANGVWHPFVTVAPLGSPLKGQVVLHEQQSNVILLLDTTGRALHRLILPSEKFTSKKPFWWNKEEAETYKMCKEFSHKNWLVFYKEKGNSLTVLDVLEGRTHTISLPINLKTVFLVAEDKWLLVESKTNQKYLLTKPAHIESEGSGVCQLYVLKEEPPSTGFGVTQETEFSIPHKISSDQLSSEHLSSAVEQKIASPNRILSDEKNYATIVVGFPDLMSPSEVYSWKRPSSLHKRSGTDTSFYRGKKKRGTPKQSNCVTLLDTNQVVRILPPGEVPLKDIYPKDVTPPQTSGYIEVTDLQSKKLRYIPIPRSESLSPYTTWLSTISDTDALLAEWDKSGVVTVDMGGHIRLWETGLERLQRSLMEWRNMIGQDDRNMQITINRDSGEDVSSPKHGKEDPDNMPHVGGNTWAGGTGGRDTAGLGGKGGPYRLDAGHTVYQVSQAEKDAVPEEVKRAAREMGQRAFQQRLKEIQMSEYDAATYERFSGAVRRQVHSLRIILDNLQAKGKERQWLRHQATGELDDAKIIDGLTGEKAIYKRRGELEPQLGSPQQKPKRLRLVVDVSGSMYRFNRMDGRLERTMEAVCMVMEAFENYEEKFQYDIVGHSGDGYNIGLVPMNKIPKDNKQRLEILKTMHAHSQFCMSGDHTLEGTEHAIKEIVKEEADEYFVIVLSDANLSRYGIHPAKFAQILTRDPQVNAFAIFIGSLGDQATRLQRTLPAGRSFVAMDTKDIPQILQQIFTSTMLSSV
Sequence of UniProt Q53S58 (Q53S58 whole entry, looked up): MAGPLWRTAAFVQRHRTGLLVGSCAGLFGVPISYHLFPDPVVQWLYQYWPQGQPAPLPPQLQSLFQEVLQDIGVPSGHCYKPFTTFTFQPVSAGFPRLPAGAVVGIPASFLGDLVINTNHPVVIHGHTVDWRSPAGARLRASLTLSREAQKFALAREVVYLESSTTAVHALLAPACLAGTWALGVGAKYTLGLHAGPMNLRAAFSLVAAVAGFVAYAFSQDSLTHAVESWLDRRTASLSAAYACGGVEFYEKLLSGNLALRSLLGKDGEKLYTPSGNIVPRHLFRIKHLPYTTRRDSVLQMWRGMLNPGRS
Sequence of UniProt O60784 (O60784 whole entry, looked up): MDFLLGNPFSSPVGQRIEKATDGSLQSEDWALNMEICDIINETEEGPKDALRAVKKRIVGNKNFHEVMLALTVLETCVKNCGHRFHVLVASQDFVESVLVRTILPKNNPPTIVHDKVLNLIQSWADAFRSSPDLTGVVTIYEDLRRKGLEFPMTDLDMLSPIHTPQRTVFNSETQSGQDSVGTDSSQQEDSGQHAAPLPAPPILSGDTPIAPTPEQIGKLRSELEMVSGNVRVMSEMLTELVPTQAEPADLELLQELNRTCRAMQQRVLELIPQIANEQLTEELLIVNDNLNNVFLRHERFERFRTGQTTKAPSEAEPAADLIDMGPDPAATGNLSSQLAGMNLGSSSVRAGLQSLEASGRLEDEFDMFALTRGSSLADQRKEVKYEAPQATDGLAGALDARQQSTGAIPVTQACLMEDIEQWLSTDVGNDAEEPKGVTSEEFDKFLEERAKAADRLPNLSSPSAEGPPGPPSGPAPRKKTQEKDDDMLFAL
Sequence of UniProt P51809 (P51809 whole entry, looked up): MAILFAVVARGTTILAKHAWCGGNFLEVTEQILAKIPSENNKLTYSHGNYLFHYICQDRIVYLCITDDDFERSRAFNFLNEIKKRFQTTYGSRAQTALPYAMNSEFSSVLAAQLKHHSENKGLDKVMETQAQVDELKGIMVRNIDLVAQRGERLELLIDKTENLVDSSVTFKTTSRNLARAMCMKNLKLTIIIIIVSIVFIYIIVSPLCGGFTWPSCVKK

| Target | log2 fold change [1] | log2 fold change [2] | log2 fold change [3] | log2 fold change [4] | log2 fold change [5] | log2 fold change [6] | log2 fold change [7] | log2 fold change [8] | log2 fold change [9] | log2 fold change [10] |
| --- | --- | --- | --- | --- | --- | --- | --- | --- | --- | --- |
| TRIM28 (UniProt Q13263) | -0.001 | 0.046 | 0.048 | -0.068 | 0.027 | -0.033 | 0.13 | 0.039 | -0.036 | -0.007 |
| U2AF1 isoform 2 (UniProt Q01081) | -0.046 | 0.067 | 0.03 | -0.134 | 0.044 | -0.005 | 0.05 | 0.114 | -0.143 | 0 |
| TTC4 (UniProt O95801) | 0.046 | -0.001 | 0.017 | 0.029 | 0.032 | -0.025 | 0.061 | 0.134 | -0.028 | 0.108 |
| UBA1 (UniProt P22314) | 0.127 | -0.338 | 0.091 | 0.017 | -0.014 | -0.068 | 0.066 | 0.148 | -0.031 | -0.11 |
| TOM1 isoform 2 (UniProt O60784) | 0.146 | -0.002 | 0.035 | -0.096 | 0.043 | 0.101 | 0.013 | 0.023 | -0.078 | -0.043 |
| VTI1B (UniProt Q9UEU0) | 0.022 | -0.089 | 0.025 | 0.032 | -0.045 | 0.039 | 0.005 | -0.077 | 0.084 | -0.41 (active) |
| UTP14A (UniProt Q9BVJ6) | -0.059 | -0.035 | -0.382 | 0.274 | -0.128 | 0.151 | 0.05 | 0.065 | 0.172 | -0.171 |
| VAMP7 (UniProt P51809) | 0.021 | -0.299 (active) | 0.005 | -0.046 | -0.005 | -0.026 | 0.005 | -0.011 | -0.007 | -0.275 (active) |
| VRK1 (UniProt Q99986) | 0.055 | -0.11 | 0.126 | 0.444 (active) | 0.168 | -0.067 | -0.096 | 0.161 | -0.075 | -0.077 |
| VPS53 isoform 4 (UniProt Q5VIR6) | 0.087 | -0.095 | -0.004 | 0.006 | -0.033 | 0 | 0.061 | 0.059 | 0.036 | -0.113 |
| XPNPEP3 (UniProt Q9NQH7) | 0.06 | -0.013 | 0.011 | -0.001 | 0.059 | -0.033 | -0.034 | 0.034 | 0.065 | -0.046 |
| WEE1 (UniProt P30291) | -0.3 | -0.025 | -1.07 (active) | 0.094 | 0.026 | 0.247 | -0.5 | -0.049 | 0.026 | 0.046 |
| VWA8 (UniProt A3KMH1) | 0.01 | -0.058 | 0.093 | 0.025 | 0.066 | -0.038 | -0.038 | 0.094 | -0.041 | -0.221 |
| TMEM177 (UniProt Q53S58) | 0.005 | 0.033 | 0.065 | 0.011 | 0.039 | 0.025 | 0.087 | 0.053 | -0.062 | -0.304 (active) |
| WDR61 (UniProt Q9GZS3) | 0.043 | -0.044 | 0.071 | -0.056 | 0.059 | -0.099 | -0.072 | -0.017 | -0.004 | -0.028 |
| UBR2 (UniProt Q8IWV8) | 0 | -0.027 | -0.063 | 0.166 | 0.008 | 0 | -0.03 | 0.135 | 0.073 | -0.141 |
| U2AF2 (UniProt P26368) | 0.036 | -0.101 | 0.057 | -0.101 | -0.029 | 0.036 | 0.008 | 0.063 | -0.006 | 0.014 |
| UBE2J1 (UniProt Q9Y385) | 0.06 | -0.172 | 0.026 | -0.043 | 0.179 | -0.151 | 0.026 | -0.01 | -0.26 | -0.016 |
| VTA1 (UniProt Q9NP79) | 0.032 | -0.049 | 0.056 | -0.019 | 0.019 | -0.127 | 0.004 | 0.057 | -0.021 | -0.014 |
| XPNPEP1 isoform 3 (UniProt Q9NQW7) | 0.069 | -0.023 | 0.098 | -0.076 | 0.036 | -0.053 | -0.023 | 0.007 | 0.028 | -0.015 |
| USO1 isoform 2 (UniProt O60763) | 0.001 | -0.031 | 0.05 | -0.068 | -0.023 | -0.062 | 0.029 | 0.052 | -0.019 | 0.012 |
| UBA6 | 0.05 | 0.024 | 0.047 | -0.017 | -0.007 | -0.039 | 0.05 | 0.078 | -0.038 | 0.014 |
| UTP3 (UniProt Q9NQZ2) | 0.015 | 0.061 | -0.494 | 0.363 | -0.133 | 0.17 | 0.017 | -0.04 | 0.099 | -0.144 |
| UFL1 (UniProt O94874) | 0.05 | -0.053 | -0.043 | 0.067 | 0.005 | -0.069 | -0.016 | 0.106 | -0.02 | -0.025 |
| TOMM20 (UniProt Q15388) | -0.068 | -0.019 | 0.058 | -0.06 | 0.016 | 0.116 | -0.042 | -0.062 | -0.025 | -0.358 (active) |
| XPO1 (UniProt O14980) | -0.016 | -0.138 | 0.089 | 0.006 | -0.024 | -0.223 | 0.027 | 0.094 | -0.034 | -0.081 |
| UBLCP1 (UniProt Q8WVY7) | 0.063 | 0.068 | -0.007 | -0.034 | 0.03 | -0.06 | 0.045 | 0.062 | -0.061 | 0.126 |
| UBXN10 (UniProt Q96LJ8) | -0.03 | -0.121 | -0.091 | -0.09 | -0.017 | 0.161 | -0.122 | -0.008 | -0.014 | -0.124 |
| TNPO2 (UniProt O14787) | 0.019 | -0.153 | 0.046 | -0.037 | 0.03 | -0.059 | 0.077 | 0.048 | 0.011 | -0.14 |
| XRCC1 (UniProt P18887) | 0 | 0.093 | 0.087 | 0.049 | 0.133 | -0.019 | -0.235 | -0.132 | -0.101 | 0.062 |
